In PubChem BioAssay AID1159580 (chemical genetic matrix, 2015):
“And” between values parts separate entries of the source, which are not always exact repeats. Identical values can stand only once. Screen size: about 5,500 compounds; about 2,000 (36%) were called active. About 18% were inconclusive and are not listed. No stated cut-off is given here; in the data, active means normalized growth mostly below about 0.91 (no sharp cut-off); inconclusive means no clear call, values can overlap the other calls; inactive means mostly above about 0.92. This is one part of the list.

Test: chemical genetic growth profiling, strain panel (AID 1159580);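 further: tested at 20 µM; growth read once vehicle control cultures reached saturation at 30 °C; 1 = growth at the plate median or of vehicle wells; lower values mean less growth of the strain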
Settings: growth OD

Measured: normalized growth

CC(C)NCC(O)c1cc(O)cc(O)c1 (centres undefined)
inactive: S. cerevisiae deletion strains, locus YJR043C, strain POL32, active compounds read low 1.02 | S. cerevisiae deletion strains, locus YJR066W, strain TOR1, active compounds read low 0.916 | S. cerevisiae deletion strains, locus YKL009W, strain mrt4, active compounds read low 0.967 | S. cerevisiae deletion strains, locus YKL068W, active compounds read low 0.989 | S. cerevisiae deletion strains, locus YKL085W, strain MDH1 (second series), active compounds read low 0.979 | S. cerevisiae deletion strains, locus YKL085W, strain MDH1, active compounds read low 0.979 | S. cerevisiae deletion strains, locus YKL160W, strain elf1, active compounds read low 0.983 | S. cerevisiae deletion strains, locus YKL190W, strain CNB1, active compounds read low 0.989 | S. cerevisiae deletion strains, locus YKR001C, strain vps1, active compounds read low 1.02 | S. cerevisiae deletion strains, locus YKR026C, strain gcn3, active compounds read low 1 | S. cerevisiae deletion strains, locus YKR091W, strain srl3, active compounds read low 0.986 | S. cerevisiae deletion strains, locus YLL001W, strain dnm1, active compounds read low 0.951 | S. cerevisiae deletion strains, locus YLL026W, active compounds read low 0.999 | S. cerevisiae deletion strains, locus YLL041C, strain sdh2, active compounds read low 0.99 | S. cerevisiae deletion strains, locus YLR027C, strain aat2, active compounds read low 0.998 | S. cerevisiae deletion strains, locus YLR039C, strain RIC1, active compounds read low 0.995 | S. cerevisiae deletion strains, locus YLR058C, strain SHM2, active compounds read low 0.994 | S. cerevisiae deletion strains, locus YLR102C, strain apc9, active compounds read low 0.994 | S. cerevisiae deletion strains, locus YLR113W, strain HOG1, active compounds read low 0.972 | S. cerevisiae deletion strains, locus YLR221C, strain rsa3, active compounds read low 0.983 | S. cerevisiae deletion strains, locus YLR258W, strain gsy2, active compounds read low 0.993 | S. cerevisiae deletion strains, locus YLR262C, strain YPT6 (second series), active compounds read low 0.972 | S. cerevisiae deletion strains, locus YLR262C, strain YPT6, active compounds read low 0.98 | S. cerevisiae deletion strains, locus YLR268W, strain sec22, active compounds read low 1.01 | S. cerevisiae deletion strains, locus YLR320W, strain mms22, active compounds read low 0.984 | S. cerevisiae deletion strains, locus YLR330W, strain CHS5, active compounds read low 0.998 | S. cerevisiae deletion strains, locus YLR342W, strain FKS1 (second series), active compounds read low 1.01 | S. cerevisiae deletion strains, locus YLR342W, strain FKS1, active compounds read low 0.987 | S. cerevisiae deletion strains, locus YLR357W, strain rsc2, active compounds read low 0.974 | S. cerevisiae deletion strains, locus YLR370C, strain arc18, active compounds read low 0.975 | S. cerevisiae deletion strains, locus YLR371W, strain rom2, active compounds read low 1 | S. cerevisiae deletion strains, locus YLR384C, strain iki3, active compounds read low 0.993 | S. cerevisiae deletion strains, locus YLR418C, strain cdc73, active compounds read low 0.984 | S. cerevisiae deletion strains, locus YML016C, strain PPZ1, active compounds read low 1.01 | S. cerevisiae deletion strains, locus YML032C, strain rad52, active compounds read low 1.01 | S. cerevisiae deletion strains, locus YML120C, strain ndi1, active compounds read low 0.965 | S. cerevisiae deletion strains, locus YML124C, strain tub3, active compounds read low 1 | S. cerevisiae deletion strains, locus YMR058W, strain fet3, active compounds read low 0.996 | S. cerevisiae deletion strains, locus YMR078C, strain ctf18, active compounds read low 0.988 | S. cerevisiae deletion strains, locus YMR125W, strain sto1, active compounds read low 0.971 | S. cerevisiae deletion strains, locus YMR129W, active compounds read low 0.992 | S. cerevisiae deletion strains, locus YMR205C, strain PFK2, active compounds read low 0.955 | S. cerevisiae deletion strains, locus YMR223W, strain ubp8, active compounds read low 0.975 | S. cerevisiae deletion strains, locus YMR231W, strain pep5, active compounds read low 0.998 | S. cerevisiae deletion strains, locus YMR307W, strain GAS1, active compounds read low 1.04 | S. cerevisiae deletion strains, locus YNL067W, strain RPL9B, active compounds read low 0.995 | S. cerevisiae deletion strains, locus YNL071W, strain lat1, active compounds read low 0.98 | S. cerevisiae deletion strains, locus YNL128W, strain TEP1, active compounds read low 0.967 and 0.965 | S. cerevisiae deletion strains, locus YNL153C, strain GIM3, active compounds read low 1.01 | S. cerevisiae deletion strains, locus YNL175C, strain NOP13, active compounds read low 1 | S. cerevisiae deletion strains, locus YNL183C, strain NPR1, active compounds read low 0.924 | S. cerevisiae deletion strains, locus YNL197C, strain WHI3, active compounds read low 1.01 | S. cerevisiae deletion strains, locus YNL209W, strain ssb2, active compounds read low 0.988 | S. cerevisiae deletion strains, locus YNL224C, strain SQS1, active compounds read low 0.997 | S. cerevisiae deletion strains, locus YNL233W, strain BNI4, active compounds read low 0.997 | S. cerevisiae deletion strains, locus YNL248C, strain rpa49, active compounds read low 0.985 | S. cerevisiae deletion strains, locus YNL250W, strain rad50, active compounds read low 0.979 | S. cerevisiae deletion strains, locus YNL271C, strain bni1, active compounds read low 0.98 | S. cerevisiae deletion strains, locus YNL298W, strain CLA4, active compounds read low 0.975 | S. cerevisiae deletion strains, locus YNL307C, strain MCK1, active compounds read low 0.995 | S. cerevisiae deletion strains, locus YNL322C, strain KRE1 (second series), active compounds read low 0.986 | S. cerevisiae deletion strains, locus YNR049C, strain mso1, active compounds read low 0.993 | S. cerevisiae deletion strains, locus YNR052C, strain pop2, active compounds read low 0.987 | S. cerevisiae deletion strains, locus YOL012C, strain htz1 0.863 | S. cerevisiae deletion strains, locus YOL147C, strain pex11, active compounds read low 0.992 | S. cerevisiae deletion strains, locus YOR001W, strain rrp6, active compounds read low 0.994 | S. cerevisiae deletion strains, locus YOR061W, strain CKA2, active compounds read low 1 | S. cerevisiae deletion strains, locus YOR069W, strain VPS5, active compounds read low 0.996 | S. cerevisiae deletion strains, locus YOR070C, strain gyp1, active compounds read low 0.993 | S. cerevisiae deletion strains, locus YOR080W, strain dia2, active compounds read low 1 | S. cerevisiae deletion strains, locus YOR083W, strain WHI5 (second series), active compounds read low 1 | S. cerevisiae deletion strains, locus YOR083W, strain WHI5, active compounds read low 0.96 | S. cerevisiae deletion strains, locus YOR106W, strain vam3, active compounds read low 0.976 | S. cerevisiae deletion strains, locus YOR136W, strain idh2, active compounds read low 0.997 | S. cerevisiae deletion strains, locus YOR144C, strain elg1, active compounds read low 1.01 | S. cerevisiae deletion strains, locus YOR184W, strain ser1, active compounds read low 0.991 | S. cerevisiae deletion strains, locus YOR231W, strain MKK1, active compounds read low 0.97 | S. cerevisiae deletion strains, locus YOR265W, strain rbl2, active compounds read low 0.994 | S. cerevisiae deletion strains, locus YOR270C, strain vph1, active compounds read low 0.98 | S. cerevisiae deletion strains, locus YOR290C, strain snf2, active compounds read low 0.929 | S. cerevisiae deletion strains, locus YOR316C, strain cot1, active compounds read low 0.993 | S. cerevisiae deletion strains, locus YPL051W, strain arl3, active compounds read low 0.989 | S. cerevisiae deletion strains, locus YPL055C, strain LGE1, active compounds read low 1.02 | S. cerevisiae deletion strains, locus YPL078C, strain atp4, active compounds read low 0.967 | S. cerevisiae deletion strains, locus YPL106C, strain sse1, active compounds read low 0.978 | S. cerevisiae deletion strains, locus YPL240C, strain hsp82, active compounds read low 0.984 | S. cerevisiae deletion strains, locus YPL241C, strain CIN2, active compounds read low 0.996 | S. cerevisiae deletion strains, locus YPL256C, strain CLN2, active compounds read low 0.953 | S. cerevisiae deletion strains, locus YPR119W, strain clb2, active compounds read low 0.984 | S. cerevisiae deletion strains, locus YPR141C, strain kar3, active compounds read low 0.976 | S. cerevisiae deletion strains, locus YPR163C, strain tif3, active compounds read low 0.991 | S. cerevisiae deletion strains, locus YPR167C, strain met16, active compounds read low 0.991 | S. cerevisiae deletion strains, strain wtn01, active compounds read low 0.998 | S. cerevisiae strains, strain wild type, active compounds read low 1.01
